Assay results from PubChem BioAssay (NCI).
This is part of a sample that, as a whole, favours compounds with a hit. Of some 83,000 tested, about 20% had one in any assay.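 96-well plates, one dose, 48 hours. Percent growth reported; active if below 10.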 Unmarked numbers belong to inactive results. Activity calls are given as the source filed them.

Assays:
Experiment in all cases: NCI-60 one-dose screen, 48 h (100 = growth as untreated, 0 = no growth, -100 = all killed)
Details in all cases: 10 µM unless noted
NCI-H23 lung = system: NCI-H23 lung
NCI-H226 lung = system: NCI-H226 lung
NCI-H322M lung = system: NCI-H322M lung
HOP-62 NSCLC = system: HOP-62 NSCLC
NCI-H460 lung = system: NCI-H460 lung
HOP-92 NSCLC = system: HOP-92 NSCLC
NCI-H522 lung = system: NCI-H522 lung
A549/ATCC NSCLC = system: A549/ATCC NSCLC
786-0 renal = system: 786-0 renal
COLO 205 colon = system: COLO 205 colon

Structure (SMILES) | growth (NCI-H23 lung) | growth (NCI-H226 lung) | growth (NCI-H322M lung) | growth (HOP-62 NSCLC) | growth (NCI-H460 lung) | growth (HOP-92 NSCLC) | growth (NCI-H522 lung) | growth (A549/ATCC NSCLC) | growth (786-0 renal) | growth (COLO 205 colon)
COc1ccc2c(c1)[nH]c(=O)c1c3cc(C)c(C)cc3cn21 | 51.4% | 37% | -25.1% (active) | -27.8% (active) | -16.4% (active) | -41.7% (active) | -55.8% (active) | -4.9% (active) | 30.9% | -48% (active)
COc1cc(NC(N)=NCCC(C)(C)Oc2ccc(C(F)(F)F)cc2)ncc1C#N | 1.1% (active) | 60.3% | 20.5% | 31% | -79.3% (active) | -10.6% (active) | -83.7% (active) | -42.6% (active) | 7.56% (active) | -87.8% (active)
COc1ccc(-c2cnoc2-c2ccc(OC)cc2O)cc1 | 29.9% | 78.8% | 74.6% | 36.9% | 7.27% (active) | 52.1% | -16% (active) | 40.9% | 44.5% | 72.4%
CN(C[C@H]1Cc2c(cccc2N2CCN(c3ncccn3)CC2)CN1)[C@H]1CCCc2cccnc21 | 45.5% | 39.4% | 50.3% | 17.2% | 20.7% | 27.4% | 52.6% | 25.7% | 39.5% | 10.2%
Clc1ccccc1-c1nc2ccccc2[nH]1 | 90% | 120% | 152% | 92% | 104% | 92.4% | 87.9% | 105% | 46.3% | 112%
N=c1ccc2nc3ccc(N)cc3sc-2c1 | 12.8% | 87.8% | 51.6% | 15% | 43.6% | 40.6% | 12.8% | 7.01% (active) | 59.1% | 0.589% (active)
COc1cc(NC(=O)SC2=NCCS2)cc(OC)c1 | 95% | 98.7% | 110% | 108% | 101% | 84.7% | 86.4% | 101% | 101% | 109%
Nc1cccc(Cl)c1N | 85.2% | 101% | 99.5% | 108% | 101% | 106% | 71.1% | 109% | 110% | 104%
Clc1ccc2c(NC3CCC(NC4CCCCC4)CC3)ccnc2c1 (stereo not given) | 68.1% | 79.7% | 109% | 61.6% | 77.5% | 51.5% | 62.2% | 65.6% | 59.8% | -71.5% (active)
COc1ccc(-c2cc3c(OC)c(OC)c(OC)cc3oc2=O)cc1 | 59.1% | 83.1% | 77% | 50.4% | 13.8% | 30.6% | -11.7% (active) | 47.7% | 57.2% | 31.5%
N#Cc1c(-c2ccccc2)cc(-c2ccccc2)n(CC(=O)NO)c1=O | 53.1% | 38.9% | 81.2% | 71.2% | 83% | 32% | -70.9% (active) | 54.4% | 63.7% | 58.6%
CC(C)(C)n1cc(-c2ccnc(NCCCNS(=O)(=O)c3ccc(Cl)cc3)c2)c(-c2cccc(O)c2)n1 | 14% | 14% | 10.6% | 9.75% (active) | -66.7% (active) | -2.33% (active) | -55.7% (active) | 9.33% (active) | -35.2% (active) | -86.8% (active)
CCOc1cc2c(Cl)ncnc2c(OCC)c1OCC | 79.6% | 91.6% | 65.4% | 90.9% | 99% | 86.9% | 58.8% | 95.6% | 105% | 95.8%
CCN(CC)CCOc1ccc(/C(=C(/C)c2ccccc2)c2ccc(OC(C)=O)cc2)cc1 | 95.7% | 105% | 100% | 106% | 107% | 81% | 102% | 117% | 98.6% | 113%
Cc1c(C(=N)C(C#N)C#N)c(=N)oc2c1ccc1ccccc12 | 73.2% | 95% | 89.9% | 93.6% | 97.4% | 73.1% | -3.19% (active) | 92.8% | 94% | 115%
COc1cc(-c2nn(-c3cccc(NC(=O)Nc4cccc(C(F)(F)F)c4)c3)cc2-c2ccncc2)ccc1Cl | -12.4% (active) | 4.3% (active) | 21.7% | -29.8% (active) | -7.91% (active) | -33.6% (active) | -30.8% (active) | -14% (active) | -15% (active) | -88.9% (active)
C/C=C/C1=CN2C(=O)c3cc(OC4OC(C)C(NC)C(C)(O)C4O)c(C)cc3N=C[C@@H]2C1 (stereo not given in full) | -31.7% (active) | 6.1% (active) | -20.1% (active) | -8.97% (active) | -18.4% (active) | 2.06% (active) | -12.7% (active) | 7.17% (active) | 0.564% (active) | -42.4% (active)
C=CCn1c2ccccc2c2c3c(c4c5ccccc5n(CC=C)c4c21)C(=O)N(O)C3=O | 24.2% | -97.9% (active) | 52.8% | -1.11% (active) | 8.86% (active) | 77.2% | -62.5% (active) | 37.7% | 15.1% | 56.5%
COc1ccc(-c2ccc(-c3ccc(-c4ccc(C(=N)N)cc4)s3)s2)cc1OC | 88.7% | 96.7% | 111% | 86% | 97.7% | 33.1% | 99.9% | 43.1% | 93% | -14.7% (active)
COc1cc2c(cc1OCCCN1CCN(CCCn3c4ccccc4c4ccccc43)CC1)N=C[C@@H]1CCCN1C2=O | -30.6% (active) | -80.4% (active) | -65.5% (active) | -66% (active) | -96.9% (active) | -80.5% (active) | -26.6% (active) | -37.5% (active) | -70.3% (active) | -98.8% (active)
O=C(Oc1ccccc1[N+](=O)[O-])C1CCCN1C(=O)OCc1ccccc1 (stereo not given) | 95.1% | 99.8% | 121% | 111% | 116% | 86.3% | 101% | 98.5% | 98.6% | 115%
CCN(CC)CCC(CNc1ccnc2cc(Cl)ccc12)c1ccccc1 (stereo not given) | 80.3% | 63% | 93.7% | 78.4% | 67.7% | 21.1% | 18% | 70.4% | 69.8% | -39% (active)
CN(C)CCOC(=O)Nc1ccccc1Cl | 98.3% | 106% | 104% | 101% | 105% | 89.2% | 106% | 112% | 100% | 113%
Cc1cc(N/N=C/c2nc(-c3ccccc3)oc2C)c2cc(Cl)ccc2n1 | -19.6% (active) | 81.4% | -54.8% (active) | 10.5% | -78.3% (active) | -61.9% (active) | -59.4% (active) | -76.8% (active) | -83.1% (active) | -71.9% (active)
COc1cc(/C=C/c2cc(/C=C/c3ccc(O)c(OC)c3)n(C(N)=O)n2)ccc1O | -4% (active) | 11.9% | -1.78% (active) | -3.02% (active) | 0.571% (active) | -42.8% (active) | -21.2% (active) | 3.16% (active) | -45.8% (active) | -37.7% (active)
COC(=O)[C@]12CC[C@@H](C)[C@H](C)[C@@H]1C1=CC[C@@H]3[C@@]4(C)C(C=O)=C[C@@](C)(COC(=O)c5ccco5)[C@@H]4[C@H](O)C[C@@]3(C)[C@]1(C)CC2 | -13.5% (active) | -41.5% (active) | 33.1% | -7.36% (active) | -59.6% (active) | -54.7% (active) | -47.9% (active) | 7.92% (active) | -22.9% (active) | -78.6% (active)
N=C(N)c1ccc(-c2cc(Cl)cc(Cl)c2)cn1 | 97.6% | 82.4% | 94% | 91.6% | 96.9% | 59.3% | 90.1% | 93.9% | 95.3% | 19.5%
